Drawing on PubChem BioAssay AID606 (Columbia University Molecular Screening Center, 2007), this text covers inhibition for 26 compounds.

Screen size: about 52,000 compounds; fewer than 10 were called active. Not all results are given here. A number with no mark means an inactive call.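 How the source made its calls: active means IC50 under 40 µM in the dose-response test; inactive means IC50 of 40 µM or more, or never dose-tested.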

In this test the target is Tyrosine-protein phosphatase non-receptor type 22 (Homo sapiens) (UniProt Q9Y2R2). In words: inhibition of human PTPN22 tyrosine phosphatase – biochemical, DiFMUP fluorescence, recombinant catalytic domain, 10 µM, primary screen (AID 606). Particulars: recombinant LYP catalytic domain, at 10 µM, hits give high values.
Chain of Tyrosine-protein phosphatase non-receptor type 22 (Homo sapiens) (Q9Y2R2 whole entry, looked up, the tested form may be a part): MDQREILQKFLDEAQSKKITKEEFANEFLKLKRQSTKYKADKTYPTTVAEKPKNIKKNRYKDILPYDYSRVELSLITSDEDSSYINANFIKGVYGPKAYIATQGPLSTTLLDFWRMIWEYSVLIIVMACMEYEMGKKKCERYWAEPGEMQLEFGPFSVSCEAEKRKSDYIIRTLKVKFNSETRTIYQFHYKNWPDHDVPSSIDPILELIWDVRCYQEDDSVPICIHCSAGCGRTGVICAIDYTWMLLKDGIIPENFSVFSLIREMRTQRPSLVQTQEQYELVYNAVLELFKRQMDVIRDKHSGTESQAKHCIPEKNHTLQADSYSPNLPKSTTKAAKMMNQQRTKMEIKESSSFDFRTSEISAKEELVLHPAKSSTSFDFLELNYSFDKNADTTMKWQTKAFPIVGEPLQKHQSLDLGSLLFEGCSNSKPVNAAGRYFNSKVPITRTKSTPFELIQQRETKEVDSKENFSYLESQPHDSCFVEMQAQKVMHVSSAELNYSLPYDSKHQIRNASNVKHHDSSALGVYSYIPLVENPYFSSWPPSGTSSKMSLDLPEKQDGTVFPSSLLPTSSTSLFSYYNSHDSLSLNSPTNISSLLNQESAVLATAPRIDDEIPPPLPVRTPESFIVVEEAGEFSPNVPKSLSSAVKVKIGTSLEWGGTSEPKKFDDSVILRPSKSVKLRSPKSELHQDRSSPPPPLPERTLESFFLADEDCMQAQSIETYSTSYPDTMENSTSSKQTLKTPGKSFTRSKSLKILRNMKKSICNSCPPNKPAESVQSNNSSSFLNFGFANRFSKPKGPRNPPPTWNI
The term inhibition denotes the change of the read-out against control, counted positive when it falls. As to `CC1CCCCN1CCNC(=O)Cn1nc(-c2ccccc2)ccc1=O` (stereo unspecified), the inhibition is -5.86%.

In the case of `CCOC(=O)N1CCC(NC(=O)CCC(=O)N2CC(C)Oc3ccccc32)CC1` (stereo unspecified), the inhibition is 4.49%.

In the case of `COCCn1cc(C(=O)N2CCCC(C)C2)c2c3ccccc3n(C)c2c1=O` (stereo unspecified), the inhibition was 8.11%.

On to `CCn1c(SCC(=O)Nc2ccc(C(C)=O)cc2)nc2ccccc21`, for which the inhibition was 9.9%.

`CC(C)C(NC(=O)C1CCCCC1)C(=O)Nc1ccc2c(c1)OCCO2` (stereo unspecified): the inhibition was 5.06%.

With `Cc1cc(C)nc(N2CCN(c3ncnc4c3cnn4Cc3ccc(Cl)cc3Cl)CC2)n1`, the inhibition is 0.3%.

Regarding `Cc1c(C(=O)N2CCOCC2)oc2ccc(S(=O)(=O)N3CCCCCC3)cc12`, the inhibition is 1.73%.

As for `C=CCn1c(C)nc2c(c1=O)c1nc3ccccc3nc1n2-c1ccc(C)cc1`, the inhibition was 20.7%.

On to `Cc1ccc(C2CC(c3ccccc3C)n3nc(N)nc3N2)cc1` (stereo unspecified), for which the inhibition was 1.78%.

Regarding `O=C(c1ccccc1)c1coc2ccc(O)c(CN3CCOCC3)c12`, the inhibition was 4.43%.

Turning to `CCn1c(SCCC#N)nnc1-c1ccncc1`, the inhibition is 5.61%.

Take `COC(=O)C1C(=O)C2=C(CC1C)NC(C)=C(C(=O)OC(C)C)C2c1ccc(OC)c(O)c1` (stereo unspecified): the inhibition was 8.85%.

As for `CCOn1c(=O)c(-c2cc3ccccc3o2)[n+]([O-])c2ccccc21`, the inhibition was 7.2%.

As for `N#C/C(=C\c1ccc[nH]1)S(=O)(=O)c1ccccc1`, the inhibition was 1.07%.

With `Cc1cccc(-c2noc(C3CCCCC3)n2)c1`, the inhibition is 15.8%.

As to `CCOc1ccc(C(=O)NCCCN(CC)CC)cc1`, the inhibition is 16.6%.

For `CCC1CCCCN1C(=O)Cn1c(=O)oc2ccccc21` (stereo unspecified), the inhibition is -4.33%.

`Cc1ccc(NC(=O)N(Cc2cc3cc(C)cc(C)c3[nH]c2=O)CC2COCCO2)cc1` (stereo unspecified): the inhibition is 1.86%.

In the case of `CC(C)CN1C(=O)NC(NC(=O)c2cccs2)(C(F)(F)F)C1=O` (stereo unspecified), the inhibition was -4.34%.

Take `CCOc1ccccc1N(C(=O)Cn1nnnc1-c1ccc(C)o1)C(CC)C(=O)NC(C)(C)C` (stereo unspecified): the inhibition was 7.35%.

In the case of `O=C(NCc1ccccc1)N(Cc1nc2ccccc2c(=O)[nH]1)C1CCCC1`, the inhibition was 12.2%.

Turning to `Fc1ccccc1N1CCN(c2nc3ccccc3n3nnnc23)CC1`, the inhibition is 0.81%.

As to `CN(C(=O)COC(=O)c1nc(-c2ccccc2)n(-c2ccccc2)n1)C1CCS(=O)(=O)C1` (stereo unspecified), the inhibition is 23.8%.

`C=CCc1cccc(CNc2nc3ccccc3n2CC)c1O`: the inhibition was 8.31%.

`O=C(O)CCc1ccc(-c2ccccc2)n1NC(=O)c1ccco1`: the inhibition is 13.5%.

In the case of `CC1CN(C(=O)c2cc3c(=O)n4ccccc4nc3s2)CC(C)O1` (stereo unspecified), the inhibition is 14.8%.
